Rows were chosen to be rich in hits. Some 32% of all compounds tested hit in one or more screens of this group.
CYP2C19 act: activators of human cytochrome P450 2C19; P33261; recombinant CYP2C19, luciferin-H EGE luminescence; stronger effect = higher value; 0 = fully inhibited enzyme, 1 = untreated enzyme; activation factor at 5 µM; 96,000 tested, under 10 active;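 active = activation factor of at least 2 at 5 µM in the primary screen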;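 note: 0 = wells with 2.5 mM tranylcypromine and 1 = vehicle-only wells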
CYP2C19 inh: blocks human cytochrome P450 2C19; P33261; CYP2C19 Supersomes, luciferin-H EGE luminescence, 30 min; inhibition, % at 5 µM; hit rate 21% among 96,000; AID 778;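 active = CYP2C19 inhibition above a set limit at 5 µM in the primary screen, cut at about 50% in these data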;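 note: plate controls were negative control wells for no effect and 2.5 mM tranylcypromine positive control for full effect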
PostGolgi yeast: growth inhibition of a yeast mutant, post-Golgi transport screen; post-Golgi transport phenotypic cell assay; inhibition, % at 10 µM; hit rate 0.9% among 98,000;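 note: yeast cells grown in 1536-well plates; yeast grown about 18 h at 30C before absorbance read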
CYP2C9 act: CYP2C9 (human) activation; recombinant CYP2C9, luciferin-H conversion, luminescence; stronger effect = higher value; factor 1 = untreated enzyme, 0 = blocked; activation factor at 5 µM; hit rate 1.4% among 96,000; P11712; AID 1024;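 active = activation factor of 2 or more for CYP2C9 at a 5 µM dose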;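 note: 0 = sulfaphenazole-blocked wells and 1 = vehicle-only wells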
Target sequence (P11712 whole entry, looked up): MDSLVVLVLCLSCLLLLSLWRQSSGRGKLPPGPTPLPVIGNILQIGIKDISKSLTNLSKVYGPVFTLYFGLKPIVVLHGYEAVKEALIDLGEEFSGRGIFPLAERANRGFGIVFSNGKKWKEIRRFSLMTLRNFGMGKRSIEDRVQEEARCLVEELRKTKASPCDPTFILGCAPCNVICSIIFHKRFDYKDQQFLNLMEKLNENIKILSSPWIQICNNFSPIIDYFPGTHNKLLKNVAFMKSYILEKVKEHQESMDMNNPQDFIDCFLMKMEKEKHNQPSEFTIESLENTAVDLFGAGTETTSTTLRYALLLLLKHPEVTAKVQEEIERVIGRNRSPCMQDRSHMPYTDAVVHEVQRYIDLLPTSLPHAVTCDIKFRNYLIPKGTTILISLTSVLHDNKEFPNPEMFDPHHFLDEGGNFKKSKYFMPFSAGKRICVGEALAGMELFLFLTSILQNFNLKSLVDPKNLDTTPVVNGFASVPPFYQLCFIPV
PostGolgi ctrl: yeast control strain growth, post-Golgi counter-screen; efflux-deficient yeast background strain, growth absorbance A615, 16 h; inhibition, % at 10 µM; hit rate 5% among 98,000
CYP2C9 inh: blocks human cytochrome P450 2C9 | P11712 | CYP2C9 Supersomes, luciferin-H conversion, luminescence | inhibition, % at 5 µM | hit rate 20% among 96,000;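 active = blocking of liver enzyme CYP2C9 beyond about 50% at 5 µM, limit read from the data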
* hit, by the source's call; . = not tested or not shown. Cut-off read from the data, not from the text of the source, unless noted: active = inhibition above about 30%; inactive = the rest.

SMILES	CYP2C19 act	CYP2C19 inh	PostGolgi yeast	CYP2C9 act	PostGolgi ctrl	CYP2C9 inh
Cc1cc(N(C)C)c(C#N)c(NCc2ccccc2)n1	0.7	34	7	0.6	5	36
Nc1nc(Cl)cc(N2CCC(c3cc(-c4ccc(Cl)cc4Cl)n[nH]3)CC2)n1	0.8	24	43*	1	82*	-4
Clc1ccc(Oc2nc(N3CCOCC3)nc(N3CCOCC3)n2)cc1	1	2	3	1	16	4
Clc1cc(CSc2ccccc2)nc(-c2ccccc2)n1	0.6	45	8	0.5	14	53*
COc1ccc(N2CCN(C(=O)C(CCSC)N=C3NS(=O)(=O)c4ccccc43)CC2)cc1 (stereo not given)	0.9	12	-5	0.7	5	33
O=C(CSCc1ccc(Br)cc1)N1CCOCC1	0.1	94*	-3	1	-2	4
CC(C)Cc1nc(N2CCCCC2)c(C#N)c2c1CCC2	1	0	22	1	10	3
COc1ccc(CC(=O)NNC(=S)Nc2ccccc2)cc1Br	0.3	74*	-4	0.6	-4	37
Nc1ccc(Cc2nc3c(ccc4ccccc43)[nH]2)cc1	0.1	86*	-5	0.7	20	33
Cc1onc(-c2c(Cl)cccc2Cl)c1C(=O)NCCN1CCOCC1	1.1	-7	24	1.1	-3	-10
O=C(CSc1nc2ccccc2o1)NCc1ccc2c(c1)OCO2	0	100*	2	0.1	16	95*
O=S(=O)(c1cccc2nsnc12)N1CCCC1	.	.	2	.	3	.
COc1cccc(NC(=O)CCS(=O)(=O)c2cccs2)c1	0.4	60*	7	0.4	11	58*
CC(=O)NC12CC3CC(C)(C1)CC(NC(C)=O)(C3)C2	0.9	12	-6	1	-4	3
O=C(OCc1ccccc1)c1cn(-c2ccccc2)nc1-c1ccncc1	0.5	52*	22	0.6	37*	42
CN(C)CCNc1oc(COc2cccc(Cl)c2)nc1C#N	1.1	-12	0	1.3	8	-28
C=CCn1c(SCC(=O)NCc2ccco2)nnc1-c1ccc2ccccc2n1	0.7	28	4	0.4	18	59*
COc1cccc(C(=O)Nc2ccccc2N2CCOCC2)c1	0.4	62*	-4	0.5	9	53*
CN(C)c1ccc(-c2nnn(Cc3ccccc3Br)n2)cc1	0	96*	1	1.4	31*	-36
CC(C)C(CC(=O)NCc1ccco1)c1ccco1 (stereo not given)	0.8	17	-4	0.8	-2	24
CC(=O)OC(C(=O)NCc1ccc(F)cc1)c1ccccn1 (stereo not given)	1.1	-8	0	1.2	-7	-17
Cc1ccc(C(O)c2ccncc2)cc1 (stereo not given)	0.3	72*	-2	0.2	0	78*
CCCCNC(=O)COC(=O)c1ccc(NS(=O)(=O)c2ccc3c(c2)OCCO3)cc1	0.7	31	19	0.1	25	91*
COc1ccc(-c2cc(C(=O)NC(C)C)no2)cc1	1	2	-5	1	4	3
CC(=O)c1cccc(NC(=O)CCNS(=O)(=O)c2cccc3nsnc23)c1	0.9	5	2	1.1	-1	-9
SMILES	CYP2C19 act	CYP2C19 inh	PostGolgi yeast	CYP2C9 act	PostGolgi ctrl	CYP2C9 inh
Cn1c(=O)c2c(nc(NCc3ccc4c(c3)OCO4)n2Cc2ccc(F)cc2)n(C)c1=O	0.7	26	-8	0.8	19	23
CCCc1cc(=O)oc2cc3occ(C)c3cc12	0.3	71*	-3	0.2	10	76*
OC(COc1c(Br)cc(Br)cc1Br)CN1CCOCC1 (stereo not given)	0.1	92*	5	1	5	-4
Cc1ccc(S(=O)(=O)N/N=C\c2ccc(Cl)c([N+](=O)[O-])c2)cc1	0.1	87*	2	0.3	1	70*
CCOC(=O)c1cc2c(=O)n3ccccc3nc2n(C(C)C)c1=NC(=O)c1ccncc1	0.4	65*	-20	0.5	2	48
CCN(CC)CC(=O)N(CC(=O)Nc1c(C)cc(C)cc1C)C1CCCCC1	0.9	5	1	0.9	3	8
N#Cc1c(SCC(=O)Nc2nccs2)nc2c(c1-c1ccco1)CCCC2	0.5	46	3	0.3	-5	70*
CCc1nc(SCC(=O)NCCc2ccccc2)c2oc3ccccc3c2n1	0.4	57*	8	0.3	0	68*
COc1ccccc1NC(=O)c1ccccc1-c1nc(-c2ccccc2OC)no1	0.4	64*	4	0.2	8	78*
Cc1cc(NC(=O)CSc2nnc(C3CC3)n2Cc2ccccc2)no1	0.7	31	6	0.6	3	40
O=C1CC(c2c[nH]c3ccccc23)C(=O)N1 (stereo not given)	1.1	-10	3	1.1	5	-10
CS(=O)(=O)N1CCC(C(=O)c2cccc(Cl)c2)CC1	0.2	79*	3	0.7	1	33
COC(=O)c1sccc1NC(=O)CSc1ccccc1NS(=O)(=O)c1ccc(Cl)cc1	0.4	59*	21	0.2	22	84*
CC(C)(C)c1ccc(-c2nc(C#N)c(NCc3ccncc3)o2)cc1	0.8	25	9	0.3	27	67*
CCOC(=O)c1nc(S(C)(=O)=O)ncc1Cl	1	5	0	1	13	1
CCCCN=CC1=C(O)C(C(=O)OC)C(C)(C)CC1=O (stereo not given)	0.8	23	-4	1.1	1	-9
Cc1cccc(C)c1OCc1nnc(SCC(=O)Nc2nccs2)n1-c1ccccc1	1.1	-14	-2	1	15	-3
Cc1ccc(C)c(NC(=O)C(C)CC2COCCO2)c1 (stereo not given)	1	0	2	1.1	0	-8
CCCCNC(=O)c1ccc2nc(-c3ccco3)c(-c3ccco3)nc2c1	1	4	-4	0.7	-1	31
COC(=O)c1sccc1NC(=O)CSc1cc(Cl)ccc1Cl	0.7	30	-19	0.6	17	44
CCOC(=O)c1c(C)n(C)c2ccc(OC)c(NC(=O)CCN3CCSCC3)c12	0.8	22	-8	0.6	4	44
CCOC(=O)C1CCN(Cc2cccc(OC)c2)CC1	0.2	77*	10	1	8	3
CC(C)(C)SCCNC(=O)c1ccccc1	0.4	62*	5	0.8	-5	22
OCCN1CCN(Cc2cccc(Oc3ccc(Cl)cc3)c2)CC1	0.6	36	4	0.8	44*	19
CSc1ccccc1C(=O)Nc1cccc(C(C)O)c1 (stereo not given)	1	0	4	1.1	-2	-12
CCCCn1c(N)c(N(CCC(C)C)C(=O)CSc2nnc(C)s2)c(=O)[nH]c1=O	0.8	16	-4	1	10	4

Screening data as filed in PubChem.
